PfM18AAP inh-1: blocks P. falciparum M18 aspartyl aminopeptidase; recombinant PfM18AAP, H-Glu-NHMec fluorogenic cleavage; inhibition, % at 7.35 µM; 290,000 tested, 1.2% active;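 active = inhibition above the campaign mean inhibition over all tested compounds plus 3 SD, cut at about 28% in these data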;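 also: 0% = plate median of test compound wells and 100% = 2 mM ZnCl2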
PfG6PD inh: PfG6PD (Plasmodium falciparum) enzyme inhibition; 350,000 tested, 0.78% active; AID 504690; PfGluPho enzyme, NADPH resazurin-diaphorase fluorescence; inhibition, % at 20 µM;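 active = inhibition reaching at least a set limit at 20 µM in the primary screen, cut at about 59% in these data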;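 also: 0% = DMSO wells with substrate and 100% = DMSO wells lacking glucose-6-phosphate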
CR mimetic SO: yeast age-related superoxide inhibition as caloric restriction mimetic. S. cerevisiae aged cells, superoxide DHE fluorescence; hits give low values. superoxide response (% of plate mean), % at 10 µM. 330,000 tested, 0.18% active. AID 2690;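 active = superoxide response under a set limit, about three screen SD below normal, cut at about 65% in these data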;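 also: yeast aged for seven days with compound at 30 °C before DHE staining; 100% = average MFI of all compound-treated wells on the plate with controls excluded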
A3A deaminase: blocks human APOBEC3A ssDNA deamination; AID 493011; 330,000 tested, 0.41% active; P31941; recombinant A3A, FAM/TAMRA ssDNA deamination fluorescence; inhibition, % at 20 µM;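 active = at least 40% inhibition at 20 µM here, with at most 30% in a related deaminase screen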;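 also: plate controls were A3A with DMSO for no effect and wells lacking A3A enzyme for full effect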
Target sequence (P31941 whole entry, looked up): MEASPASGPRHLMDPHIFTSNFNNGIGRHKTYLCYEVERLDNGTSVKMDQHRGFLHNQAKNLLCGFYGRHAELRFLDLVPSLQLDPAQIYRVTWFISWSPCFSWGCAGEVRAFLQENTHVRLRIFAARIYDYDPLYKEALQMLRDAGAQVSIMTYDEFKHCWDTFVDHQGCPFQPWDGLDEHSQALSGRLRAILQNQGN
A3G deaminase: APOBEC3G (human) deaminase inhibition | 330,000 tested, 0.28% active | inhibition, % at 20 µM | Q9HC16 | recombinant A3G, ssDNA deamination FAM/TAMRA fluorescence;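 active = inhibition of at least 40% at 20 µM, with no more than 30% in the related APOBEC3A deaminase screen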;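 also: plate controls were DMSO wells with A3G for no effect and wells lacking A3G enzyme for full effect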
PfM18AAP inh-2: confirmation of Plasmodium falciparum M18 aspartyl aminopeptidase inhibitors; shares compounds with PfM18AAP inh-1; recombinant PfM18AAP, H-Glu-NHMec fluorogenic cleavage; inhibition, % at 7.35 µM; 2,400 tested, 28% active; AID 2170;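 active = mean inhibition over replicate wells above the hit cutoff set for the earlier primary screen, cut at about 29% in these data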;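 also: 0% = median of test compound wells and 100% = 2 mM ZnCl2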
CTSL1 counter: counter-screen for PFM18AAP inhibitors: confirmation of human cathepsin L inhibitors; purified cathepsin L1, Z-Leu-Arg-MCA fluorescence; shares compounds with PfM18AAP inh-1; 2,400 tested, under 10 active; inhibition, % at 5.96 µM;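 active = average inhibition across replicates above the hit cutoff set in the earlier primary screen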;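 also: 0% = median of test compound wells and 100% = Z-Phe-Ala-diazomethylketone 1 µM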
An asterisk follows results filed as active; . = no result given. This is a sample that favours compounds with a hit; in the whole collection about 2.4% have one here.

SMILES	PfM18AAP inh-1	PfG6PD inh	CR mimetic SO	A3A deaminase	A3G deaminase	PfM18AAP inh-2	CTSL1 counter
CCn1c(O)c(/C=N/n2cnnc2)sc1=S	59*	-6	107	-5	-7	57*	2
O=C(NN=C1CCC(=NNC(=O)c2ccccn2)CC1)c1ccccn1	32*	3	.	-2	-8	-17	-1
Cc1cccc(OCCNC(=O)CCNS(=O)(=O)c2ccc3ccccc3c2)c1	.	10	130	1	-5	.	.
Cc1cc(-c2n[nH]c(=S)n2/N=C/C(Cl)=C/c2ccccc2)n[nH]1	8	14	90	-3	25	.	.
Cc1ccc(N(C(=O)c2csnn2)C(C(=O)NC2CCCCC2)c2ccccn2)cc1 (stereo unspecified)	-2	0	100	-1	-7	.	.
COc1cccc(NC2SC(=O)N(c3ccccc3)C2=O)c1 (stereo unspecified)	35*	-10	96	0	0	-53	-3
O=C(NNC(=O)c1cc2ccccc2[nH]1)OCc1ccccc1	.	-8	122	0	-5	.	.
COc1cc([N+](=O)[O-])ccc1NC(=S)Nn1cnnc1	84*	38	86	-6	1	71*	4
N/C(=N\C(=S)Nc1ccccc1)c1ccccc1	7	-8	105	2	-4	.	.
CCNc1nc(NC(C)(C)C)nc(N(CC)n2cnnc2)n1	-3	-7	90	2	-5	.	.
Clc1ccc(Nc2ncn[nH]2)cc1	34*	6	117	-1	-2	18	4
Cc1ccc(-c2n[nH]c(=S)n2/N=C/c2ccc(C(=O)O)cc2)cc1	36*	17	85	-6	40	10	-4
CCOC(=O)C1CCN(C(=O)c2ccccc2)c2scc(-c3ccccc3)c2C1=O (stereo unspecified)	.	8	.	.	.	.	.
CC(C)c1ccc(C(=O)Nc2nnc(S(=O)(=O)N3CCCCC3)s2)cc1	6	-20	92	-3	-5	.	.
CC(Sc1ccc(S(=O)(=O)N2CCOCC2)cc1[N+](=O)[O-])C(=O)O (stereo unspecified)	33*	-17	135	-2	-3	-34	-7
CCOc1ccc(C(=S)N2CCN(C)CC2)cc1	48*	44	119	-5	-1	4	0
O=C(COc1cccc(C(F)(F)F)c1)NNC(=O)c1ccc(=O)[nH]c1	.	-1	105	1	2	.	.
FC(F)(F)c1cc(-c2ccc3c(c2)OCO3)nc(NCc2ccco2)n1	37*	10	91	0	1	-30	1
NC(=O)C1CCN(C(=S)c2ccc(-c3ccc(Br)cc3)o2)CC1	49*	44	119	-3	17	-13	7
O=C(NCC1CCCO1)C1CCCN(S(=O)(=O)c2ccc(Br)cc2)C1 (stereo unspecified)	32*	10	110	-5	-5	-52	-1
COc1ccc(/C=N/Nc2nnc(C)n2N)cc1OC(C)=O	34*	55	98	-4	-4	-39	1
O=[N+]([O-])c1cccc(-c2ccc(C(=S)N3CCOCC3)o2)c1	-14	-9	107	-2	-3	.	.
O=C(CN1CC(=O)Oc2ccccc21)NCc1ccco1	33*	-27	95	-1	-4	-16	0
O=C(CSc1ccc(-c2ccccc2)nn1)c1ccccc1	-1	23	103	1	-3	.	.
CC(C)(C)c1cc(C(=O)N/N=C/c2ccc(-c3ccccc3[N+](=O)[O-])o2)n[nH]1	48*	12	99	-4	-3	-19	3
SMILES	PfM18AAP inh-1	PfG6PD inh	CR mimetic SO	A3A deaminase	A3G deaminase	PfM18AAP inh-2	CTSL1 counter
NC(=O)CC1Nc2cccc3cccc(c23)NC1=O (stereo unspecified)	52*	34	104	67	62	-52	1
COc1ccc(C)cc1NC(=O)NNC(=O)c1ccoc1C	47*	-2	102	-5	-9	20	-1
C[C@@H]1CN([C@H](C)CO)C(=O)CCCn2nncc2CO[C@@H]1CN(C)C(=O)C1CC1	.	-5	.	.	.	.	.
COc1ccc2c(c1)n([O-])c1c([n+]2=O)CCC1	6	26	90	5	3	.	.
c1ccc(NCn2cncn2)nc1	87*	-25	101	-4	-5	66*	3
O=C(C1CC(=O)N(c2ccc3c(c2)OCCO3)C1)N1CCCC(C(F)(F)F)C1 (stereo unspecified)	.	-27	104	1	-3	.	.
COC(=O)C(C)Sc1nnc(Cc2cc(=O)[nH]c(=O)[nH]2)n1-c1ccc(OC)cc1 (stereo unspecified)	-3	4	115	2	-2	.	.
